M1 antag = blocks human M1 muscarinic receptor; P11229; inhibition, % at 3 µM; actives 1.3% (n = 360,000); CHO-K1 hM1, Fluo-8 calcium fluorescence, ACh EC80 antagonist;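 active = percent inhibition above its own plate's cutoff, namely the mean of that plate's compound wells plus 3 SD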;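 note: peak over basal fluorescence ratio during 140 s after agonist addition; 0% = ACh EC80 plus DMSO and 100% = DMSO alone without agonist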
Target sequence (P11229 whole entry, looked up): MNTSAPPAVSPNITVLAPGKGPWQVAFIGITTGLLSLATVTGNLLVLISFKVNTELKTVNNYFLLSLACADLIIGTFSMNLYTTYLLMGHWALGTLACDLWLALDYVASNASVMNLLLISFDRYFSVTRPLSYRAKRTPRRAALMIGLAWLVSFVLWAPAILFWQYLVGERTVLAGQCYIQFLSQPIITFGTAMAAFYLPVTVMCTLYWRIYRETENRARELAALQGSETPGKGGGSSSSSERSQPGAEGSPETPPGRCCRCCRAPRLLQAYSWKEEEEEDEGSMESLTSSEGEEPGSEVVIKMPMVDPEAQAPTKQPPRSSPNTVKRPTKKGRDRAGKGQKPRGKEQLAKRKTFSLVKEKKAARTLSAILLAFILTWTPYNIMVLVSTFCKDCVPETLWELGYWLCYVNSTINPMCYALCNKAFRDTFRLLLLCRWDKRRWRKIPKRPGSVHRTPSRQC
CHO-K1 Ca antag = M1 antagonist counterscreen hit in parental CHO-K1 cells | ATP-induced calcium, Fluo-8 fluorescence | inhibition, % at 3 µM | actives 0.6% (n = 360,000);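 active = inhibition above a per-plate cutoff, the plate's mean sample inhibition plus 3 SD, cut at about 24% in these data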;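 note: 0% = DMSO plus EC80 ATP and 100% = DMSO alone without ATP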
M1 PAM = positive allosteric modulators of human M1 muscarinic receptor; CHO-K1 hM1, Fluo-8 calcium fluorescence, ACh EC20; 0% = ACh EC20, 100% = maximal ACh; AID 588819; P11229; actives 0.088% (n = 360,000); activation, % at 3 µM; in the data active = activation above about 19%, passing the limit was not always enough
CHO-K1 Ca PAM = M1 PAM counterscreen hit in parental CHO-K1 cells; AID 602247; ATP EC20, Fluo-8 calcium fluorescence; 0% at ATP EC20, 100% at ATP max; activation, % at 3 µM; actives 0.02% (n = 360,000);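 active = activation above the run cutoff, the mean activation of all test compounds plus 3 SD, cut at about 40% in these data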;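 note: peak over basal fluorescence ratio in a 140 s read after ATP addition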
M1 ag = activates human CHRM1 receptor | CHO-K1 hM1, Fluo-8 calcium fluorescence, agonist mode; 0% DMSO, 100% acetylcholine EC100 | AID 588814 | activation, % at 3 µM | actives 0.33% (n = 360,000) | P11229;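 active = activation above the run's mean compound activation plus 3 SD, cut at about 16% in these data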;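 note: peak over basal fluorescence ratio within a 140 s kinetic read after compound addition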
M1 ag parental = nonselective activator or artifact in parental CHO-K1 cells; Fluo-8 calcium fluorescence; scaled to maximal ATP response, vehicle zero; activation, % at 3 µM; actives 0.48% (n = 360,000); AID 602248; in the data active = activation above about 15%;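 note: untransfected CHO-K1 host cells lacking M1 receptor as counterscreen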
Numbers without * were called inactive. A selection: hits, their analogues and other compounds. The true share with any hit is near 2.3%.

SMILES | M1 antag | CHO-K1 Ca antag | M1 PAM | CHO-K1 Ca PAM | M1 ag | M1 ag parental
CN1CCC(N(C)C(=O)c2cc(=O)c3ccccc3o2)CC1 | -14 | -14 | 13 | 18 | -5 | 2
COc1cccc(C(=O)NNC(=O)c2sccc2-n2cccc2)c1 | -1 | 4 | 8 | 4 | -3 | 18*
Cc1nc2c(OCc3ccc(C#N)cc3)cccn2c1N(C)Cc1cccs1 | 45* | 3 | -25 | -6 | -2 | 5
COc1ccc(/C=C/C(=O)N(C)Cc2cccs2)cc1S(=O)(=O)N1CCOCC1 | 6 | 0 | 4 | 5 | -8 | 16*
CC1CCN(CCc2nc3cc(NC(=O)C(C)C)ccc3n2C)CC1 | 88* | -13 | -32 | 0 | -11 | 2
COc1ccc([C@H]2CC(=O)C=C(c3cc4ccccc4c4ccccc34)C2)cc1 | -6 | -17 | 7 | -13 | -3 | 1
COc1ccc(CN(C)C(=O)c2cccc(NC(=O)CC3SC(N4CCCCC4)=NC3=O)c2)c(OC)c1 (stereo not drawn) | -2 | 3 | 1 | 2 | -1 | 0
CCN(CC)C1CCN(C(=O)c2ccc(OC3CCN(CCc4ccccc4)CC3)cc2)C1 (stereo not drawn) | 62* | -17 | -22 | 8 | -6 | 1
Cc1csc(NC(=O)CCC(=O)N(CC(=O)NC2CCCC2)Cc2ccccc2)n1 | -5 | -23 | 8 | 15 | -4 | 4
CCOC(=O)Cn1c(=O)oc2cc(S(=O)(=O)Nc3ccc(F)cc3)ccc21 | -2 | -3 | 7 | 1 | 31* | 8
CCc1ccc(NC(=O)CSc2nc3cc(C(=O)OC)ccc3c(=O)n2Cc2ccco2)cc1 | -4 | 10 | 5 | -1 | -3 | 0
CCOC(=O)c1cc2sccc2n1CC(=O)Nc1ccc(OC)cc1OC | 7 | -1 | -4 | 8 | -5 | 1
Nc1c(C(=O)O)sc2nc3c(cc12)CCCC3 | -5 | 5 | 10 | 7 | 9 | 16*
COc1ccc([C@H]2CC(=O)C=C(c3ccc(CNC(=O)OC(C)(C)C)cc3)C2)cc1 | 34* | 1 | -23 | -18 | -4 | 9
CN1CCN(CC(O)(c2ccc(Cl)cc2)c2ccc(Cl)cc2)CC1 | 72* | -11 | -34 | 26 | -12 | 5
O=C(NCc1ccc(Cl)cc1)c1ccc(Cl)cc1[N+](=O)[O-] | -16 | -3 | 11 | 8 | -1 | 0
COc1ccc(C(=O)C2CCN(C(=S)NCCc3ccc(OC)c(OC)c3)CC2)cc1 | 3 | -6 | -18 | 1 | -3 | 18*
CCOc1ccc(/C=N/NC(=O)c2nnn(-c3nonc3N)c2-c2cccs2)cc1 | 27 | 0 | -2 | 15 | 44* | 34*
CCOC(=O)N1CCN(c2c(-c3ccc(C)cc3)c(=O)c2=O)CC1 | -24 | 14 | 13 | 4 | 1 | 0
Cc1cccnc1CN1CCN(Cc2nc(C(c3ccccc3)c3ccccc3)no2)CC1 | 71* | -2 | -26 | 5 | -8 | 1
CC(C)c1ccccc1NC(=O)CNCCOc1ccccc1F | -5 | -4 | 6 | -13 | -3 | 3
O=C(N/N=C/c1cn(-c2cccs2)nc1-c1ccccc1)c1ccccc1O | 8 | 29* | -11 | -7 | -3 | 13
COc1cccc(C(c2nnnn2C2CCCCC2)N2CCN(C/C=C/c3ccccc3)CC2)c1OC (stereo not drawn) | 12 | 9 | -21 | 1 | -6 | -1
CC(C)(C)c1ccc(-n2ncc3c2CCCC3NC(=O)c2ccncc2)cc1 (stereo not drawn) | 62* | -2 | -19 | 10 | -4 | 4
COc1cc2c(cc1OC)C(=O)N1[C@H]3c4ccccc4OC[C@@H]3[C@H](c3ccccc3)[C@]1(C)C(=O)N2 | 0 | -11 | 4 | 14 | -4 | 2
SMILES | M1 antag | CHO-K1 Ca antag | M1 PAM | CHO-K1 Ca PAM | M1 ag | M1 ag parental
Cc1cccc(NC(=O)CCc2ccc(N3C(N)=NC(N)=NC3(C)C)cc2)c1 | -10 | -15 | 1 | 16 | -8 | 0
Cc1nc(C(=O)N2CCCC(C(=O)c3cccc(OC(C)C)c3)C2)cs1 (stereo not drawn) | -4 | 1 | 6 | 1 | 0 | 4
C=CCOC(=O)C1=C(C)NC(=S)C(C#N)(CC=C)C1c1ccccc1Cl (stereo not drawn) | -1 | 2 | 8 | 10 | 5 | 17*
Cc1sc2ncnc(NCCCN3CCCC3=O)c2c1C | -1 | -8 | 7 | 16 | -3 | 18*
Cn1cc(C(=O)NS(=O)(=O)Nc2ccc(Br)cn2)c2ccccc21 | -9 | 1 | 15 | -6 | 0 | 0
CCOC(=O)c1ccc(S(=O)(=O)NNC(=O)Cc2csc(C)n2)cc1 | -7 | 0 | 5 | -2 | -2 | 0
CCOC(=O)N1CCC(NCCNC(=O)c2cccc(F)c2)CC1 | 64* | -21 | -33 | 6 | 66* | 0
O=S(=O)(c1ccccc1)N1CCC(O)(CSc2ccccc2)CC1 | 11 | 6 | -1 | -10 | 2 | 3
O=c1[nH]nc(Cc2ccc(-c3cccc(Cl)c3)o2)c2ccccc12 | 19 | 24* | -3 | -9 | -3 | 0
CC(C)(C)c1ccc(C(=O)NC(=S)NCc2cccnc2)cc1 | 8 | -5 | -16 | 3 | -8 | 3
COC(=O)c1ccc(OC(=O)CCc2cc(OC)c(OC)c(OC)c2)cc1 | -4 | -15 | 10 | 16 | 0 | 16*
CN1CCS/C1=C/C=C1/SC(=S)N(Cc2ccccc2)C1=O | 25 | 16 | -8 | 11 | 12 | 11
CCc1cc(C(=O)Nc2cc(S(=O)(=O)N(CC)CC)ccc2N2CCN(C)CC2)sc1C | -3 | -6 | 2 | -12 | -7 | 0
CCN1CCN(C2=C(Cl)C(=O)N(Cc3ccccc3)C2=O)CC1 | 78* | -3 | -22 | 5 | -5 | 0
O=C(Nc1cccc(C(=O)O)c1)/C(=C\c1cccc([N+](=O)[O-])c1)NC(=O)c1ccc(Br)cc1 | 61* | 7 | -21 | 7 | -6 | 0
CC(=O)C1=CCC(c2ccccc2)N(S(=O)(=O)c2cccc(C)c2)C1 (stereo not drawn) | 2 | 11 | 0 | 13 | -10 | 1
Cc1cc(C(=O)COC(=O)C2=COCCO2)c(C)n1-c1ccc2c(c1)OCO2 | -4 | -14 | -1 | 25 | -2 | 3
O=C1NC[C@@H](c2ccccc2)OC(=O)[C@@H](Cc2ccc(F)cc2)C/C=C\C[C@@H]1CC(=O)N(CCO)Cc1ccccc1 | 20 | -12 | -12 | 2 | -7 | 1
CSc1ccccc1NC(=O)CN(C)C(=O)COc1cccc2cccnc12 | 7 | 3 | -4 | -3 | -3 | 0
CCn1c(SCC(=O)N/N=C/c2ccc(C)o2)nnc1-c1ccccc1 | 8 | 28* | -6 | -7 | -5 | -1
